# Bioassay records from PubChem BioAssay.
# Pf growth 48h = inhibits P. falciparum growth in the first generation, 48 h | P. falciparum luciferase growth in erythrocytes, 48 h | Potency, µM (doses to about 28.7 µM), most hits filed as inhibitors | 310,000 tested, 5.9% active | AID 504832
#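 Erythrocytes infected with P. falciparum carrying an integrated firefly luciferase reporter (2% hematocrit, 0.1% parasitemia final) were exposed to compounds in RPMI 1640 with 0.5% Albumax at 37 C, 5% CO2. Growth inhibition was scored as reduced luminescence.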
# AMA1-RON2 inh = disrupts binding of P. falciparum AMA1 to RON2; AlphaScreen AMA1-biotinylated RON2 peptide binding; Potency, µM (highest dose often 58.2 µM), hits mostly inhibitors; 360,000 tested, 0.2% active; also: nearly all actives have a fitted effect of over 45% in size
#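 AMA1 (3D7) with his tag at 25 nM final met compounds first, then biotinylated RON2 peptide at 25 nM; detection used donor plus acceptor beads, 10 µg/mL apiece, read by AlphaScreen after 30 min at room temperature.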
# Pf growth 96h = P. falciparum growth inhibition at 96 hour, primary screen for plastid delayed-death inhibitors; P. falciparum luciferase reporter growth, 96 h; Potency, µM (titrated, usually from 28.7 µM), usual class: inhibitors; 320,000 tested, 6.9% active; AID 504834
#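 Compounds incubated with erythrocytes infected by luciferase-expressing P. falciparum (2% hematocrit, 0.05% parasitemia final) for 96 hours, 37 C in 5% CO2. Growth inhibition scored as decreased luciferase luminescence.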
# CHX counter = affects cycloheximide protein synthesis inhibition readout, counter-screen; cell reporter, cycloheximide protein synthesis inhibition counterscreen; max response, %; 300,000 tested, 12% active; in the data active = max response mostly above about 13%, no sharp cut-off; inactive = mostly below about 14%; also: read at 38.3 µM for the half of the compounds with a filed dose
# SARS PLpro yeast = inhibitors of SARS-CoV papain-like protease in yeast. S. cerevisiae expressing SARS-CoV PLpro, growth rescue. 330,000 tested, 0.19% active. Potency, µM (series often up to 32.9 µM), usual class: activators. AID 485353; calls by dose curve; also: nearly all actives have a fitted effect of over 55% in size
# Shiga inhibitor = blocks Shiga toxin action in Vero cells | Vero cells, Shiga toxin protein synthesis inhibition reporter | inhibition, % at 38.7 µM | 290,000 tested, 9.2% active; in the data active = inhibition mostly above about 28%, no sharp cut-off; inactive = mostly below about 43%
# Numbers stand for hits; - = inactive; ? = inconclusive; . = not tested or not shown; + = active, no number; ! = not confirmed by another sample; [ ] = another dose, or the depositor's remark. An excerpt weighted towards active compounds, which were near 19% of everything screened. Unless noted, calls follow the shape of the dose curve; as a rule, active = well fitted curve in the direction sought with a large enough effect; inconclusive = small, poorly fitted or top-dose-only effect, or another doubt; inactive = no such curve, though single readings can be large; an effect the other way counts as inactive or inconclusive.
SMILES,Pf growth 48h,AMA1-RON2 inh,Pf growth 96h,CHX counter,SARS PLpro yeast,Shiga inhibitor
CC1(C(=O)Nc2ccc3c(c2)OCCO3)CCN1C(=O)c1ccco1 (stereo unspecified),.,-,.,.,.,.
CCOC(=O)Nc1c2ccccc2nc2ccccc12,15µM,-,10µM,-,-,-
CC(C)(C)NC(=O)c1ccccc1NC(=O)C1CC(=O)N(C2CCCCC2)C1 (stereo unspecified),-,-,-,-,-,-
COc1ccc(/C=C/C(=O)Oc2cc(O)cc(O)c2)cc1,?,-,?,21,-,35
Cc1ccccc1Cc1n[nH]c(=S)n1N,-,-,?,-,-,-
COCCn1c(SCc2ccccc2Cl)nc2c1c(=O)[nH]c(=O)n2C,-,-,-,-,-,-
Cc1nc([N+](=O)[O-])cn1CC(O)c1ccc(-c2ccccc2)cc1 (stereo unspecified),?,-,-,-,-,-
CCOC(=O)/C=C/COc1ccccc1[N+](=O)[O-],-,-,-,47,-,102
O=C(NCc1ccccc1)c1cc(C2CCCN(S(=O)(=O)c3cccs3)C2)on1 (stereo unspecified),.,-,.,.,.,.
Cc1ccc(NC(=O)CSc2nc(O)c(Cc3ccccc3)c(=O)n2-c2ccccc2)cc1,-,-,?,-,-,-
CC(=O)c1c(C)[nH]c(C(=O)OCC(=O)c2c[nH]c3ccccc23)c1C,?,-,-,.,-,.
CN1CCN(CC(=O)Nc2nc(-c3c[nH]c4ccccc34)cs2)CC1,?,-,?,22.2,-,62.1
Cc1ccc(CSc2nnc(SCC(=O)N/N=C/c3ccccc3OCC(=O)O)s2)cc1,-,-,-,21,-,44
Cn1c(NCc2ccco2)nc2c1c(=O)n(Cc1ccc(Cl)cc1)c(=O)n2C,9.3µM,-,-,-,-,-
COc1ccc(C2C(C#N)=C(N)OC3=C2C(=O)CC(C)(C)C3)cc1OC (stereo unspecified),-,-,?,-,-,-
O=C(Cc1cccc(NC(=O)C2CCCN(C(=O)C3CC3)C2)c1)Nc1cccc(C(=O)N2CCCC2)c1 (stereo unspecified),?,-,?,.,-,.
O=[N+]([O-])c1ccc(Nc2ccccc2)cc1,-,-,?,16,-,-
COc1ccc2c(c1)/C(=C\c1cccc(/C=C3/C(=O)Nc4ccc(OC)cc43)n1)C(=O)N2,.,-,.,.,.,.
NS(=O)(=O)c1ccc(CCNC(=O)Cc2cccs2)cc1,-,-,?,-,-,.
O=C(NCc1cccs1)C12CC3CC(CC(C3)C1)C2,-,-,?,-,-,-
Cn1ncc2c(Nc3cccc([N+](=O)[O-])c3)ncnc21,-,-,-,-,-,-
CCOc1ccc(CCNC(=O)c2ccc3c(=O)[nH]c4c(C(=O)NC(C)C)sc(=S)n4c3c2)cc1,?,-,3.3µM,-,-,-
CSc1cccc(NC(=O)c2ccc(CN3CCc4ccccc4C3)cc2)c1,4.1µM,-,-,-,-,-
COc1ccc(C2=NOC(C(=O)N(C)Cc3ccccc3)C2)cc1 (stereo unspecified),-,-,-,-,-,-
CCC(NC(=O)c1ccccc1NC(=O)c1ccco1)C(=O)NC1CCCCC1 (stereo unspecified),?,-,?,22.5,-,-
SMILES,Pf growth 48h,AMA1-RON2 inh,Pf growth 96h,CHX counter,SARS PLpro yeast,Shiga inhibitor
CN(C)S(=O)(=O)c1cccc(COc2ncnc3c(Cl)cc(Cl)cc23)c1,-,-,-,-,-,-
C=Cc1cnc([N+](=O)[O-])n1C,.,-,.,.,.,.
CC(C)CNC(=O)COC(=O)c1c2c(nc3ccccc13)/C(=C/c1cccs1)CC2,?,-,?,24.8,-,56.2
COCCOc1ccc(C(F)(F)F)cc1NC(=O)COC(=O)c1c(C)noc1C,9.3µM,-,4.7µM,-,-,-
CCN(CC)C(=O)CSc1nc2c(sc(=S)n2Cc2ccco2)c(=O)n1-c1ccccc1,?,-,7.38µM,-,-,-
c1ccc(CCCNc2ncccn2)cc1,-,-,3.3µM,32,-,+
Cc1ccc(C(=O)Nc2cc([N+](=O)[O-])ccc2F)s1,-,-,-,-,-,+
Cc1nn(-c2ccccc2)c(C)c1/C=N/NC(=O)CSc1nnc(SCc2cccc3ccccc23)s1,-,-,10µM,-,-,-
Cc1ccc(CCSCC(=O)O)cn1,-,-,-,-,-,-
CCOc1ccc(NC(=O)CN2C(=O)CSC2=O)cc1,-,-,?,15,-,79
COc1ccc(N2CCN(C(=O)C3CCCN3S(=O)(=O)c3cccc4nsnc34)CC2)cc1 (stereo unspecified),-,-,?,-,-,-
O=C(Nc1ccccc1F)c1ccc([N+](=O)[O-])s1,10µM,-,4.1µM,38,-,-
CC(=O)N/C(=N/c1nc(C)cc(C)n1)Nc1cc(C)cc(C)c1,.,-,?,-,-,-
O=C1C=C2C=CC3C[C@@]2(O1)C1CCCCN31 (stereo partly specified),12µM,.,2.7µM,.,.,.
COCC(=O)Nc1nnc(Cc2ccc(OC)c(OC)c2)s1,-,-,-,-,-,-
CCC(C(=O)O)n1nnc(-c2ccc(OCc3ccccc3)c(OC)c2)n1 (stereo unspecified),-,.,4.7µM,-,-,-
COC(=O)C1=C(c2ccc(OC(F)(F)F)cc2)C[C@@H]2CC[C@H]1N2C(=O)NCCOc1ccccc1,12µM,-,4.7µM,.,-,.
COc1cc2c(c(O)c1OC)-c1c(cc(OC)c(OC)c1OC)C[C@@H](C)[C@@H](C)C2,13µM,-,?,-,-,-
c1ccc(C2Oc3ccccc3C3CC(c4cccs4)=NN32)cc1 (stereo unspecified),-,-,-,56,.,105
CCC(=O)n1nc(-c2ccc(OC)cc2)nc1NCc1cccs1,-,-,-,-,-,-
O=C1/C(=C\c2ccncc2)N2CCC1CC2,-,-,-,-,-,-
O=C(Nc1ccc(C(=O)Oc2ccccc2)c(O)c1)c1ccco1,-,-,.,55,-,131
CCN1CCN(Cc2cc(Br)ccc2O)CC1,13µM,-,.,-,-,-
Cc1ccc(NC(=O)C2CCCCC2C(=O)O)cc1C (stereo unspecified),-,-,-,-,-,-
CCOc1cc(S(=O)(=O)n2cc(-c3ccc(F)cc3)c(N)n2)cc(OCC)c1OCC,8.3µM,-,.,-,-,-
COc1ccc(S(=O)(=O)N2CCCOC2CNC(=O)C(=O)NCCCn2ccnc2)cc1 (stereo unspecified),-,-,-,-,-,-
COCCCNCCCCOc1c(Cl)cc(C)cc1Br,-,-,-,-,-,-
O=C(Nc1ccc([N+](=O)[O-])cc1NC(=O)c1ccccc1)c1ccccc1,.,-,.,.,.,.
CN(C)c1ccc(C(CNC(=O)c2ccc(C#N)cc2)c2c[nH]c3ccccc23)cc1 (stereo unspecified),?,14µM,?,-,-,-
